Laboratory results taken from PubChem BioAssay.
Calls of active or inactive are those of the source. Rule as the data show it, unless noted: active = response above about 15%; inactive = the rest.

Tests used:
[1] = reduced mouse 2C T cell binding to pMHC/ICAM-1 vesicles – MLPCN validation set, flow cytometry, LFA-1/ICAM-1 modulator project, pilot screen (AID 2523;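 active = response below a set limit, under 55% cells CD8-positive and vesicle-bound, and CD8 cells' 90th-percentile brightness under 279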;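 as to vesicle binding response: mean PE anti-B7-1 fluorescence of CD8+ cells relative to row control; 100% = QL9-loaded vesicles with DMSO vehicle in the same plate row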); details: 2C mouse CD8+ T cells, at 7 µM, stronger effect = lower value; double positive events: measured here: CD8+/vesicle+ event percentage
[2] = molecular target: Integrin beta-1 (Homo sapiens) + Integrin alpha-4 (Homo sapiens) (UniProt P13612+P05556); experiment: alpha4beta1 integrin LIBS antibody binding reduction – U937 cells, HUTS-21 mAb, flow cytometry, validation set, VLA-4 allosteric modulator project, pilot screen (AID 2674;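 active = inhibition above 50%, about 3 SD of the validation set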;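 also: antibody binding induced by the VLA-4 ligand LDV present at three times its Kd; 0% = LDV ligand with antibody and no compound and 100% = antibody without LDV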); details: HUTS-21 LIBS mAb binding, at 6.7 µM, stronger effect = higher value, binding induced by LDV ligand
Sequence of Integrin beta-1 (Homo sapiens) + Integrin alpha-4 (Homo sapiens) (P05556 whole entry, looked up): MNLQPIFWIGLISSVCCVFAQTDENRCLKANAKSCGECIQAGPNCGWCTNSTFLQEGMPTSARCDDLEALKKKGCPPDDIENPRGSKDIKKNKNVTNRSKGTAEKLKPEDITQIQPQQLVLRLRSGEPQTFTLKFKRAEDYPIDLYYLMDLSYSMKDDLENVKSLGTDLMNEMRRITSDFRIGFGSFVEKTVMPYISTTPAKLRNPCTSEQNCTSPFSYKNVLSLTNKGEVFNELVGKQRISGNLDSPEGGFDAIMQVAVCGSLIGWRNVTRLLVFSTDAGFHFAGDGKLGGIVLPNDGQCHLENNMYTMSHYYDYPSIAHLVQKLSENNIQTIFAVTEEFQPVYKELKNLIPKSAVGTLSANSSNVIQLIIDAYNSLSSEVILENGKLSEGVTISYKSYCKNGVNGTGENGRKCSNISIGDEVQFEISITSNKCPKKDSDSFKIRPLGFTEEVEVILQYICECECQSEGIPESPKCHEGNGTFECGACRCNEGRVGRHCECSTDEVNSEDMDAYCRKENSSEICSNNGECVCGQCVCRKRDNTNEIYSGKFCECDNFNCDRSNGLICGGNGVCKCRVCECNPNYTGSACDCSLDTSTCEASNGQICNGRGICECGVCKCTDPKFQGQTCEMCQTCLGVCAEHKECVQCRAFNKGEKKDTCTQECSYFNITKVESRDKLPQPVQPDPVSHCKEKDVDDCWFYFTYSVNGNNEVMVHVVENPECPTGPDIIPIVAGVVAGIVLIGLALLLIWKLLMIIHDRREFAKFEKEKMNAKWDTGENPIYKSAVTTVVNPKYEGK
Sequence of Integrin beta-1 (Homo sapiens) + Integrin alpha-4 (Homo sapiens) (P13612 whole entry, looked up): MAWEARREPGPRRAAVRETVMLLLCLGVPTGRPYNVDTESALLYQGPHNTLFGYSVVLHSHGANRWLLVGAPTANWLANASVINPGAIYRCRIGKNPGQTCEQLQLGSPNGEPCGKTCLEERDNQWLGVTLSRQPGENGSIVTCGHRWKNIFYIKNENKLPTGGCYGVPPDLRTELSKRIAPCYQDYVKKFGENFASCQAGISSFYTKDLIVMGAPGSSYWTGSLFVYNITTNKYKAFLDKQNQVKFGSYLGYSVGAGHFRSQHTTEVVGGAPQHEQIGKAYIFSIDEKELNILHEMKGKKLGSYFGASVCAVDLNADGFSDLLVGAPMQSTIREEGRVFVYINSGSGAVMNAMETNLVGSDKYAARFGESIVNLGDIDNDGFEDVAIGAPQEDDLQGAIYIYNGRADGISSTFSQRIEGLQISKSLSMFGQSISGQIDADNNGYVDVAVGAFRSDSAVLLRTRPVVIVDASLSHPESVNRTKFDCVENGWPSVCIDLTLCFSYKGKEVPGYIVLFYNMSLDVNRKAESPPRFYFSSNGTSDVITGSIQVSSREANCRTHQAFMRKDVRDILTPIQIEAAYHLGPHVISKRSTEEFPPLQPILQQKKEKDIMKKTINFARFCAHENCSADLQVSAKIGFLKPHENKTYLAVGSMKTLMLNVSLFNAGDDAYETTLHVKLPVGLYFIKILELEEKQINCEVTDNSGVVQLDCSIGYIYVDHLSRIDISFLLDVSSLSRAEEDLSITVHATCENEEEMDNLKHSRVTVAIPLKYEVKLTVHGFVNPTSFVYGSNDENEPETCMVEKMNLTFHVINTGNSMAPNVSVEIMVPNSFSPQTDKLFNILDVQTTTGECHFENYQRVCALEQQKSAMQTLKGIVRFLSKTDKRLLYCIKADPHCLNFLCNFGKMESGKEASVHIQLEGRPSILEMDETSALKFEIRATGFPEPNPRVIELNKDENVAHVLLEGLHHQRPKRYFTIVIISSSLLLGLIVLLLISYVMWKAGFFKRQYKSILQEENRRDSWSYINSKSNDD

[3] = calorie-restriction mimetic ROS inhibitors, yeast – validation compound set, pilot screen (AID 2706;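 active = superoxide response below 65% of plate, a cut near 3 SD across the whole screen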;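 also: yeast exposed to compound for one week at 30 degrees C before staining; 100% = mean of all compound wells on the same plate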); details: S. cerevisiae aging, superoxide DHE fluorescence; at 10 µM, stronger effect = lower value
[4] = molecular target: Beta-adrenergic receptor kinase 1 (Homo sapiens) (UniProt P25098); experiment: GRK2 binders displacing RNA aptamer, biochemical, validation, human GRK2, bead flow cytometry (AID 488806;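 active = aptamer binding inhibition above 30%, about 3 SD of noise from non-fluorescent compounds; inactive = inhibition at or below 30%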); details: bead-bound GRK2, FAM-aptamer displacement, at 10 µM, stronger effect = higher value
Sequence of Beta-adrenergic receptor kinase 1 (Homo sapiens) (P25098 whole entry, looked up): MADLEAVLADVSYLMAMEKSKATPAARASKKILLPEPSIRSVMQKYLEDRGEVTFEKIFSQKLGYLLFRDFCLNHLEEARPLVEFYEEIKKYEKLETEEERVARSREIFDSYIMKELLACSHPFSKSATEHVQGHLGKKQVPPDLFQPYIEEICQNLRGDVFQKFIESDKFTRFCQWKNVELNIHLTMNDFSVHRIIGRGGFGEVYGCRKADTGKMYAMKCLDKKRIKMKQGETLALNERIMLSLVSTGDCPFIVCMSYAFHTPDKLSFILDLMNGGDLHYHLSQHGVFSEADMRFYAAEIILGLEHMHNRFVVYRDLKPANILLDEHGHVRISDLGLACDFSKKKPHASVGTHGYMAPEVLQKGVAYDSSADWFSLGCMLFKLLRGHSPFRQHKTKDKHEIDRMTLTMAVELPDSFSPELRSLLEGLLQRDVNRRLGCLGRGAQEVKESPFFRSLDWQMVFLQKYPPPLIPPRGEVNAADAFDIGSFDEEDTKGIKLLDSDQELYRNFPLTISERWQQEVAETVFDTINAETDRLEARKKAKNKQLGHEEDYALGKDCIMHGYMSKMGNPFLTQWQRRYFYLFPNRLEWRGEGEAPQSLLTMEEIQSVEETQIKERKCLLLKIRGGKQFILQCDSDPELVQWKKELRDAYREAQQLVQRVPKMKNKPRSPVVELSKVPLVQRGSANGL

[5] = molecular target: Beta-2 adrenergic receptor (Homo sapiens) (UniProt P07550); experiment: agonist-induced loss of surface beta2AR – cell-based, FAP fluorogen, flow cytometry, validation set, pilot screen (AID 504459;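 active = percent response above 42, roughly 3 SD of non-fluorescent test compounds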;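 also: agonist-driven loss of surface beta2AR via internalization measured by FAP dye flow cytometry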); details: Am2.2-beta2AR cells, at 10 µM, stronger effect = higher value
Sequence of Beta-2 adrenergic receptor (Homo sapiens) (P07550 whole entry, looked up): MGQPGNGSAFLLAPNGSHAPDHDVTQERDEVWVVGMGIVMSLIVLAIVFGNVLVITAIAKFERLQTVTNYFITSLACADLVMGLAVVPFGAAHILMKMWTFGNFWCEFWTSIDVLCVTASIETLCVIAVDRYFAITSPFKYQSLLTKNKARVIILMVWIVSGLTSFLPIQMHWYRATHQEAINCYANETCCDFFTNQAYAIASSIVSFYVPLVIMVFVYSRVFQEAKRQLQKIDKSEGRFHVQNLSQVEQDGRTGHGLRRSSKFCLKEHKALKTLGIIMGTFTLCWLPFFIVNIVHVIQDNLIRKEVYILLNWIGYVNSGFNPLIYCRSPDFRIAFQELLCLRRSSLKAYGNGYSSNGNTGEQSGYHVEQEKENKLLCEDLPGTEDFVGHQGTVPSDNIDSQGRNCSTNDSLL

[6] = molecular target: AP-2 complex subunit beta (Homo sapiens) (UniProt P63010); experiment: beta-arrestin/AP2 interaction blockers – biochemical, validation set, GST-AP2 beads, flow cytometry, pilot screen (AID 504541;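 active = inhibition above 54%, about 3 SD of non-fluorescent compounds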;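 also: AP2 carries R879A mutation and is captured from E. coli lysate; bead-bound FITC arrestin peptide fluorescence measuring arrestin peptide binding to AP2; 0% = DMSO wells and 100% = excess unlabeled arrestin peptide control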); details: FITC arrestin peptide, at 10 µM, stronger effect = higher value, AP2 beta2 appendage fragment, R879A mutant
Sequence of AP-2 complex subunit beta (Homo sapiens) (P63010 whole entry, looked up, the tested form may be a part, one chain of several): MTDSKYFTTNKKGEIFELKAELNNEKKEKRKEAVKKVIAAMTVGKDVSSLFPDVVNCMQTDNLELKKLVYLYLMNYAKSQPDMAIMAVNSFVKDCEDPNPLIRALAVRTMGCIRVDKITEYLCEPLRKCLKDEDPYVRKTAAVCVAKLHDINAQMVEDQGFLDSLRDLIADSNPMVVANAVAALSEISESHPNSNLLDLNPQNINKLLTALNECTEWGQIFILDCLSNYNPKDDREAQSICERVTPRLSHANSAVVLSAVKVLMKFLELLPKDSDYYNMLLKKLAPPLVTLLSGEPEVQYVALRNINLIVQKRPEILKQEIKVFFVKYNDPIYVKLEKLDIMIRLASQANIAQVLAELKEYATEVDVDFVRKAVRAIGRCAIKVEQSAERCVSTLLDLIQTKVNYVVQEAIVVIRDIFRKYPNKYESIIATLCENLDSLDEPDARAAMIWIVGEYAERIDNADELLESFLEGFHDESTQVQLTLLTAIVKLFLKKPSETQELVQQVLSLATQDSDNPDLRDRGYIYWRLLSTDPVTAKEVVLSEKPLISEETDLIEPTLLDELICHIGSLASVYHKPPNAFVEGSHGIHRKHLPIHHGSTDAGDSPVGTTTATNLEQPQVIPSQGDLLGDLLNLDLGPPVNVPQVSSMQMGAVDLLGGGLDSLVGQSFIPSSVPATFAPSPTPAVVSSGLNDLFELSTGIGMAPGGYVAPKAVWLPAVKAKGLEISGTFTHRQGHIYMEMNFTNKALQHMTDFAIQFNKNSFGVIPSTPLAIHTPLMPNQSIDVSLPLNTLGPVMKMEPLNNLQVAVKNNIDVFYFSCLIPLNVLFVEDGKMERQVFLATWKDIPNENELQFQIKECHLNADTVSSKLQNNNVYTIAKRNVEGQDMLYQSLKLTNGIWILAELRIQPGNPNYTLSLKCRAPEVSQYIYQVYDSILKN

[7] = cytosolic pH regulators acting via V-ATPase – S. cerevisiae, pHLuorin, HTS validation (AID 504600); details: V-ATPase proton transport, at 10 µM, stronger effect = higher value;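 also: plate controls were DMSO for no effect and reference compound for full effect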
[8] = tested on: anti-desmoglein-3 scFv antibody binding to human DSG3; experiment: blockers of pathogenic pemphigus antibody–desmoglein-3 binding – biochemical, validation compound set, bead-based, flow cytometry, pilot screen (AID 588368;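 active = binding below the plate cutoff, the plate median minus 3 SD, with a reading above zero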;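 also: signal is the median channel fluorescence of bead-bound GFP antibody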); details: Protein G beads, DSG3-Fc, scFv-GFP binding, at 10 µM, stronger effect = lower value
[9] = Nile Red efflux blockade in pump-expressing yeast – validation compound set, multiplex, phenotypic, pilot screen (AID 588506;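 active = efflux inhibition above 0.42, the validation set average plus 4 SD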;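 also: Nile Red retained in cells so higher fluorescence means more efflux inhibition; 0 = negative control wells and 1 = enniatin B 25 µM full block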); details: S. cerevisiae pump-expressing triplex, Nile Red efflux flow cytometry; at 10 µM; stronger effect = higher value; the pumps come from Candida albicans
[10] = molecular target: ATP-binding cassette sub-family B member 6 (Homo sapiens) (UniProt Q9NP58); experiment: blockers of ABCB6-driven porphyrin uptake – K562-ABCB6 cells, flow cytometry, validation set, pilot screen (AID 588550;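 active = inhibition above the screen-wide mean plus 3 SD, about 51%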;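 also: 0% = DMSO wells and 100% = benzethonium chloride 70 µM positive control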); details: K562-ABCB6 porphyrin accumulation, 1 h, at 10 µM, stronger effect = higher value
Sequence of ATP-binding cassette sub-family B member 6 (Homo sapiens) (Q9NP58 whole entry, looked up): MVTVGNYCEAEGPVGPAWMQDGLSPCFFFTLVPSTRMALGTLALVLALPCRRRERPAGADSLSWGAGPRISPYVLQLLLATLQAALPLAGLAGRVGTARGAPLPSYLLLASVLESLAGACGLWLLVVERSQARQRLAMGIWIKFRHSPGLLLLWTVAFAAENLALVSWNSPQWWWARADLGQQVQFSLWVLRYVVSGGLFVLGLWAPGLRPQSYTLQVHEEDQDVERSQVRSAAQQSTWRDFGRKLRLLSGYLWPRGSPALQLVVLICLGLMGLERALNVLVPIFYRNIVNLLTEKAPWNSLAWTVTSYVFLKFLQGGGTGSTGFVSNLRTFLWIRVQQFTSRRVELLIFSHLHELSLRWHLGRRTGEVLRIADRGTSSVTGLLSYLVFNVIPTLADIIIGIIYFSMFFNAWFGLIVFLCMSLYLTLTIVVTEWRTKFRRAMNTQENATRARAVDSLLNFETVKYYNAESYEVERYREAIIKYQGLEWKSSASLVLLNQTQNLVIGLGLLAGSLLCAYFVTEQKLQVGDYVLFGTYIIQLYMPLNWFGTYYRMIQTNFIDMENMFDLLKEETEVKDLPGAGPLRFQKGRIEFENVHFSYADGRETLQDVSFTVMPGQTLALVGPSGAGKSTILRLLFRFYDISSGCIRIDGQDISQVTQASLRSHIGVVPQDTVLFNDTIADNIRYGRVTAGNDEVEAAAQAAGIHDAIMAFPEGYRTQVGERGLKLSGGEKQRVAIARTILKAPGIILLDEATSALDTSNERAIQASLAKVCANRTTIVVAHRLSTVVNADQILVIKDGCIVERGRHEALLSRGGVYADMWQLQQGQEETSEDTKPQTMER

[11] = AML differentiation inducers, ER-HoxA9 marrow cells – cell-based, GFP/MAC1 double positive, flow cytometry, validation set, primary screen (AID 588685;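 active = differentiation response of at least 50%, scaled between solvent and reference control, from cells with both markers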;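 also: compound exposure lasts four days before antibody staining and flow analysis; 0% = DMSO wells and 100% = 5 µM fulvestrant positive control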); details: stronger effect = higher value, normalized: vehicle 0, fulvestrant 100

OC(CCCN1CCCCC1)(c1ccccc1)c1ccccc1
inactive: vesicle binding response [1] 250% | inhibition [2] 19.1% | superoxide response (% of plate) [3] 104% | aptamer binding inhibition [4] -3% | response [5] -0.72% | inhibition [6] -8.31% | response [7] 2.56% | binding (% of control) [8] 108% | efflux inhibition (fraction of control) [9] 0.34 | inhibition [10] 4% | differentiation response [11] -2.46%
62.8%: double positive events [1]

CCc1ccc(/C=C2\SC(=S)N(CCC(=O)N3CCN(C)CC3)C2=O)cc1
inactive: vesicle binding response [1] 275% | inhibition [2] -16.8% | superoxide response (% of plate) [3] 90.8% | aptamer binding inhibition [4] -1% | response [5] 39.6% | inhibition [6] -7.8% | response [7] -6.7% | binding (% of control) [8] 101% | efflux inhibition (fraction of control) [9] 0.3 | inhibition [10] 2% | differentiation response [11] 10.4%
56.3%: double positive events [1]

CCN(CC)C(=S)SSC(=S)N(CC)CC
59.7%: double positive events [1]
inactive: vesicle binding response [1] 164% | inhibition [2] 27.8% | superoxide response (% of plate) [3] 109% | aptamer binding inhibition [4] 4% | response [5] 14.2% | inhibition [6] 3.89% | response [7] -29.5% | binding (% of control) [8] 100% | efflux inhibition (fraction of control) [9] -0.13 | inhibition [10] 4% | differentiation response [11] -0.06%

COc1ccc(/C=N\NC(=O)CCc2c(C)n[nH]c2C)c(OC)c1OC
60.3%: double positive events [1]
inactive: vesicle binding response [1] 151% | inhibition [2] -3.16% | superoxide response (% of plate) [3] 111% | aptamer binding inhibition [4] 2% | response [5] 3.8% | inhibition [6] 7.15% | response [7] -0.97% | binding (% of control) [8] 102% | efflux inhibition (fraction of control) [9] -0.21 | inhibition [10] 4% | differentiation response [11] 4%

C[C@H](NC(=O)NCCc1ccccc1)C(=O)O
inactive: vesicle binding response [1] 252% | inhibition [2] 2.3% | superoxide response (% of plate) [3] 104% | aptamer binding inhibition [4] 6% | response [5] 0.08% | inhibition [6] -3.97% | response [7] -4.57% | binding (% of control) [8] 99.1% | efflux inhibition (fraction of control) [9] -0.13 | inhibition [10] 3% | differentiation response [11] 4%
58.1%: double positive events [1]

CC(C)=CCCC(C)CN1CCC(N2CCC(C(=O)N3CCCC3)CC2)CC1 (stereo unspecified)
inactive: vesicle binding response [1] 278% | inhibition [2] -11.3% | superoxide response (% of plate) [3] 93.3% | aptamer binding inhibition [4] -12% | response [5] 35% | inhibition [6] -10.9% | response [7] -0.07% | binding (% of control) [8] 106% | efflux inhibition (fraction of control) [9] -0.03 | inhibition [10] 5% | differentiation response [11] -7.2%
66.5%: double positive events [1]

C/C(NC(=O)c1cccs1)=C1\C(=O)C[C@@H]2[C@H]1C2(C)C
56.1%: double positive events [1]
inactive: vesicle binding response [1] 193% | inhibition [2] 0.59% | superoxide response (% of plate) [3] 102% | aptamer binding inhibition [4] -8% | response [5] -39.8% | inhibition [6] -13% | response [7] -6.85% | binding (% of control) [8] 105% | efflux inhibition (fraction of control) [9] -0.04 | inhibition [10] 9% | differentiation response [11] -11.9%

O=C(/C=C/c1ccc2c(c1)OCO2)c1ccccn1
60.4%: double positive events [1]
inactive: vesicle binding response [1] 181% | inhibition [2] 4.84% | superoxide response (% of plate) [3] 89.8% | aptamer binding inhibition [4] 1% | response [5] -23.4% | inhibition [6] -13% | response [7] -4.66% | binding (% of control) [8] 102% | efflux inhibition (fraction of control) [9] 0 | inhibition [10] -8% | differentiation response [11] -5.97%

CC(=O)Nc1cc(O)cc(O)c1
active: differentiation response [11] 69.6%
inactive: vesicle binding response [1] 189% | inhibition [2] 11.9% | superoxide response (% of plate) [3] 99.3% | aptamer binding inhibition [4] -2% | response [5] -0.41% | inhibition [6] 0.4% | response [7] -0.22% | binding (% of control) [8] 106% | efflux inhibition (fraction of control) [9] -0.06 | inhibition [10] 6%
60.5%: double positive events [1]

COc1cc(/C=C(\C#N)C(=O)N2CCc3ccccc32)ccc1O
64.1%: double positive events [1]
inactive: vesicle binding response [1] 273% | inhibition [2] -88.6% | superoxide response (% of plate) [3] 98.9% | aptamer binding inhibition [4] -1% | response [5] 0.72% | inhibition [6] -7.55% | response [7] 1.46% | binding (% of control) [8] 105% | efflux inhibition (fraction of control) [9] 0.19 | inhibition [10] -41% | differentiation response [11] 2.46%

COc1cccc(OC)c1C(=O)Nc1nc2ccc([N+](=O)[O-])cc2s1
inactive: vesicle binding response [1] 91.9% | inhibition [2] -14.5% | superoxide response (% of plate) [3] 101% | aptamer binding inhibition [4] -2% | response [5] 4.56% | inhibition [6] 10.3% | response [7] 1.22% | binding (% of control) [8] 101% | efflux inhibition (fraction of control) [9] 0.005 | inhibition [10] 8% | differentiation response [11] -3.11%
60.8%: double positive events [1]

O=C(O)C1Sc2[nH]c(=O)sc2C2c3ccc(O)cc3OC(=O)C12 (stereo unspecified)
62.6%: double positive events [1]
inactive: vesicle binding response [1] 157% | inhibition [2] -11.8% | superoxide response (% of plate) [3] 107% | aptamer binding inhibition [4] 1% | response [5] -11.1% | inhibition [6] -0.44% | response [7] 5.3% | binding (% of control) [8] 95.7% | efflux inhibition (fraction of control) [9] -0.1 | inhibition [10] -131% | differentiation response [11] -3.11%

O=C(Nc1ccccc1)c1ccccc1CCc1ccccc1
61.3%: double positive events [1]
active: response [5] 46.6%
inactive: vesicle binding response [1] 167% | inhibition [2] 6.95% | superoxide response (% of plate) [3] 90.9% | aptamer binding inhibition [4] 5% | inhibition [6] 9.22% | response [7] -1.57% | binding (% of control) [8] 95.3% | efflux inhibition (fraction of control) [9] -0.12 | inhibition [10] 0% | differentiation response [11] -0.18%
